CYP2C19 act = increases human CYP2C19 enzyme activity; activation factor at 5 µM; recombinant CYP2C19, luciferin-H EGE luminescence; hits give high values; 0 = fully inhibited enzyme, 1 = untreated enzyme; 96,000 tested, under 10 active; P33261; AID 1025;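 active = activation factor of at least 2 at 5 µM in the primary screen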
CYP2C19 inh = human CYP2C19 inhibition. actives 21% (n = 96,000). inhibition, % at 5 µM. CYP2C19 Supersomes, luciferin-H EGE luminescence, 30 min;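 active = CYP2C19 inhibition above a set limit at 5 µM in the primary screen, cut at about 50% in these data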
CYP2C9 inhib = inhibitors of human CYP2C9; P11712; CYP2C9 Supersomes, luciferin-H conversion, luminescence; inhibition, % at 5 µM; actives 20% (n = 96,000); AID 777;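 active = blocking of liver enzyme CYP2C9 beyond about 50% at 5 µM, limit read from the data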
Cav32 inh = inhibitors of human Cav3.2 T-type calcium channel; actives 4% (n = 100,000); Cav3.2-expressing cells, Fluo-4 calcium fluorescence FDSS; hits give low values; O95180; B-score at 10 µM;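 active = single-dose well whose peak fluorescence ratio is a statistical outlier from its plate by either plate-standardised score or position-corrected B-score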
Target sequence (O95180 whole entry, looked up): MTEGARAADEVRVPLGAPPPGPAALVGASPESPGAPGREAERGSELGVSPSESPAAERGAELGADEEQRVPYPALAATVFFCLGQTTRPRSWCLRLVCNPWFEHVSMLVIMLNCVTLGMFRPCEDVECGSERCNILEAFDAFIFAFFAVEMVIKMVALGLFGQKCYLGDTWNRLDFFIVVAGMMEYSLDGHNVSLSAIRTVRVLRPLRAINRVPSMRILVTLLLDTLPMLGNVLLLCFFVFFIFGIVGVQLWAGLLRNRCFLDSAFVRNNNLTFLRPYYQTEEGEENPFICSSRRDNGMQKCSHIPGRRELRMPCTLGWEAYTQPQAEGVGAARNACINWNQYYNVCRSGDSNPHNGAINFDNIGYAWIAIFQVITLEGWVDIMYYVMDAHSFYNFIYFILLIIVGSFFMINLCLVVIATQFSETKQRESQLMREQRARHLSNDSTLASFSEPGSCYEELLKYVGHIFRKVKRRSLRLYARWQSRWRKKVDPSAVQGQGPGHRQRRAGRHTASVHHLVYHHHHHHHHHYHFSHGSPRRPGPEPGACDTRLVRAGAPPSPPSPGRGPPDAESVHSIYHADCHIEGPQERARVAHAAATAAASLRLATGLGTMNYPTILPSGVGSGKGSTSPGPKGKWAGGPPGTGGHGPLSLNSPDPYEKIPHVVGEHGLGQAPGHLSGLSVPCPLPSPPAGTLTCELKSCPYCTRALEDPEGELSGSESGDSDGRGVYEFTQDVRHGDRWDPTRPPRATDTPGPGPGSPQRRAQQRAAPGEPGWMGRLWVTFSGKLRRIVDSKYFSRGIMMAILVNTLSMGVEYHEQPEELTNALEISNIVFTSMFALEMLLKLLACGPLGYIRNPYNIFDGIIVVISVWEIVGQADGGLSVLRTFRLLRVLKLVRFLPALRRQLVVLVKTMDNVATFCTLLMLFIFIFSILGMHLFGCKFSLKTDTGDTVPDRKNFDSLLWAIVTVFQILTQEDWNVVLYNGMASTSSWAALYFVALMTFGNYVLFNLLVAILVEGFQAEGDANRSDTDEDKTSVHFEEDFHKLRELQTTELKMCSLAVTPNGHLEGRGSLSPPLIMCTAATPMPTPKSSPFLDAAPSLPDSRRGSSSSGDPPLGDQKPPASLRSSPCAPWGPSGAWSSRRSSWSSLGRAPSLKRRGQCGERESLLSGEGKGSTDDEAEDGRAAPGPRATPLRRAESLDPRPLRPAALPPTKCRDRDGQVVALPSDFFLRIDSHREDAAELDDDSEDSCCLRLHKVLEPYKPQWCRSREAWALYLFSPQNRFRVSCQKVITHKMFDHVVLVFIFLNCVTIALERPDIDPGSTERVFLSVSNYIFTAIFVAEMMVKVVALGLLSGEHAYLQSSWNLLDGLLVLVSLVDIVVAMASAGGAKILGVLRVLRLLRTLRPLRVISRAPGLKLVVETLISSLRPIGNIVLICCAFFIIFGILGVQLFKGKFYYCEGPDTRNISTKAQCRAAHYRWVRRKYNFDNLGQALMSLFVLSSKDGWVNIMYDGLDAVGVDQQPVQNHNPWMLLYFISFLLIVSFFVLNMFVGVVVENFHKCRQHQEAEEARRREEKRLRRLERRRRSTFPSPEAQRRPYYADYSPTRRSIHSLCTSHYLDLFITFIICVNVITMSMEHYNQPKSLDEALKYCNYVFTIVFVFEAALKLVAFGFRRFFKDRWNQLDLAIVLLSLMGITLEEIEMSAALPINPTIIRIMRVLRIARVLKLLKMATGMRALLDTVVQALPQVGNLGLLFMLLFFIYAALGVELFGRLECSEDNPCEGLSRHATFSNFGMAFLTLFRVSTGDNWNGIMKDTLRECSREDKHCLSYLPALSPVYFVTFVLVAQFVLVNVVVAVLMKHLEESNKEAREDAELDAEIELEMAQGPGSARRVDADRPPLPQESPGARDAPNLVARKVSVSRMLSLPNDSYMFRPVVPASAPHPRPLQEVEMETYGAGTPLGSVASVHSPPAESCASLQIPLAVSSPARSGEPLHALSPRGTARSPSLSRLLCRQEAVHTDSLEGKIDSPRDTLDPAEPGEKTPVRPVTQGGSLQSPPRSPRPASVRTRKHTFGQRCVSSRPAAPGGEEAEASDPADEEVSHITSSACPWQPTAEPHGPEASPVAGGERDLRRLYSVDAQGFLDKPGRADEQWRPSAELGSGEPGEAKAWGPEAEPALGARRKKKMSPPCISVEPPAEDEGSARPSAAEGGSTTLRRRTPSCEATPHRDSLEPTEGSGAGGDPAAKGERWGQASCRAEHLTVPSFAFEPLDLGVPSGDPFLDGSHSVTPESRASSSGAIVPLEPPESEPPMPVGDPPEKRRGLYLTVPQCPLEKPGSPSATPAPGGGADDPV
Pyk2 oligo antag = Pyk2 (human) oligomerization antagonism. AID 1347419. Q14289. actives 0.83% (n = 99,000). z-score (the deposit names both 25 µM and 10 µM). Q293 cells, Pyk2 FERM NanoBiT luminescence; hits give low values;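 active = Z-score of -3 or lower, scaled per plate to the spread of control and sample wells; inactive = z-score above -3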;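 note: negative z-score means lost luminescence so less FERM oligomerization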
CYP2C9 act = CYP2C9 (human) activation; P11712; recombinant CYP2C9, luciferin-H conversion, luminescence; hits give high values; factor 1 = untreated enzyme, 0 = blocked; activation factor at 5 µM; actives 1.4% (n = 96,000);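 active = activation factor of 2 or more for CYP2C9 at a 5 µM dose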
Hits are given with their value; . = inactive; / = no result shown. Hits are enriched below; roughly 27% of the tested compounds scored in any of these assays.

SMILES	CYP2C19 act	CYP2C19 inh	CYP2C9 inhib	Cav32 inh	Pyk2 oligo antag	CYP2C9 act
COc1ccc(-c2nc(C#N)c(NCc3ccc(F)cc3)o2)cc1OC	.	.	.	.	.	.
Cc1csc(NC(=O)C2CCCN(S(=O)(=O)c3ccc4c(c3)oc(=O)n4C)C2)n1 (centres undefined)	.	52	.	.	/	.
Nc1nc(-c2ccccc2)cc(N2CCCCC2)n1	.	51	.	.	.	.
Nc1ccc(N2CCCCC2)cc1N1CCCCC1	.	.	.	/	.	.
COc1cc(OC)c(NC(=O)CCc2ccccc2)cc1Cl	.	84	.	.	.	.
Cc1ccc(C(C)C)c(OCC(=O)N2CCOCC2)c1	.	.	.	.	.	.
COc1ccc2nc(Nc3nc(CSc4nc5ccccc5s4)cc(=O)[nH]3)nc(C)c2c1	/	/	/	.	/	/
Cc1nn(-c2ccccc2)c(N2CCCC2)c1/C=N/O	.	.	.	.	.	.
CCN(CC)c1ccc(C2CC(=O)NC3=C2C(=O)CC(C)(C)C3)cc1 (centres undefined)	.	.	.	/	.	.
COc1cccc(C(=O)Nc2ncc3c(n2)CC(C)CC3=O)c1 (centres undefined)	.	.	.	.	.	.
Cn1c(NCc2ccccc2)nc2c1c(=O)n(Cc1ccccc1)c(=O)n2C	.	.	.	/	.	.
CCOC(=O)/C=C1\SCC(=O)N1CC(O)CN1C(=O)CS/C1=C\C(=O)OCC	.	.	.	.	.	.
CCOc1ccccc1NC(=O)CSc1nnc(-c2ccco2)n1Cc1ccco1	.	86	58	.	.	.
CS(=O)(=O)N(CC(=O)NCc1ccco1)Cc1ccc(Cl)cc1	.	58.1	.	/	.	.
C=CCOC(=O)C1=C(C)NC(SCC)=C(C#N)C1c1ccc(Cl)cc1 (centres undefined)	.	53	86	-7.5	-3.2	.
CC(=O)Nc1ccc(N2C(=O)CC(c3ccccc3)CC2=O)cc1	.	.	.	/	.	.
CCOC(=O)c1c(NC(=O)CSc2nnc(-c3ccncc3)n2Cc2ccco2)sc(C)c1C	.	84	87	.	.	.
COc1ccc(NC(=O)CCC(=O)OCc2ccc(C(=O)Oc3ccc(Cl)cc3)cc2)cc1	.	.	.	.	.	.
O=C(CCn1c(=O)oc2ccccc21)N1CCN(c2ccccc2Cl)CC1	/	/	/	-4	.	/
Cn1c(=O)[nH]c(=O)c2c1nc(N(CCO)Cc1ccccc1)n2CCCc1ccccc1	.	.	65.0	/	/	.
O=[N+]([O-])c1ccc(N(c2ccccc2)c2ccccc2)cc1	.	.	51	.	.	.
O=C(CN(c1ccc(Cl)c(C(F)(F)F)c1)S(=O)(=O)c1ccccc1)N/N=C/c1cccc2c1OCCO2	.	.	59.8	/	.	.
Cc1cc2ccccc2n1CCNC(=O)C(C)C	.	50.4	.	.	/	.
O=C(COC(=O)C12CC3CC(CC(O)(C3)C1)C2)Nc1ccccc1OC(F)F	.	.	.	.	.	.
CCOC(=O)N1CCC(Nc2c(NCCN3CCN(c4ccccc4F)CC3)c(=O)c2=O)CC1	.	.	.	.	/	.
SMILES	CYP2C19 act	CYP2C19 inh	CYP2C9 inhib	Cav32 inh	Pyk2 oligo antag	CYP2C9 act
O=C(Oc1ccccc1)c1cccc(N2C(=O)CCC2=O)c1	.	66	51	.	.	.
CCOc1cccc2cc(C(=O)N3CCc4ccccc43)c(=O)oc12	.	.	.	.	.	2.4
Cc1ccccc1NS(=O)(=O)c1cc(C(N)=O)ccc1C	.	97	.	.	.	.
CC(=O)c1coc2ccc(OCCN3CCCCC3)cc12	.	.	.	.	.	.
CCc1cc(/C(Cc2ccccn2)=N\O)c(O)cc1O	.	.	62.3	.	.	.
CCOC(=O)c1cc2c(ccn2C)n1CC(=O)N1CCN(c2ccccc2OC)CC1	.	69.3	.	.	/	.
O=C(O)/C=C/c1cn(-c2ncc(C(F)(F)F)cc2Cl)c2ccccc12	.	.	.	.	.	.
COC(=O)c1sccc1-c1ccc(/C=N/OC(=O)c2ccccc2)o1	.	.	.	.	.	.
C/C(Cl)=C/Cn1c(SCc2ccc(Cl)cc2)nc2c1c(=O)[nH]c(=O)n2C	.	.	.	.	.	.
Cc1cc(C)c[n+](CC(=O)c2cc3ccccc3oc2=O)c1	.	.	.	.	.	.
O=C(/C=C/c1c(Cl)cccc1Cl)n1cccn1	/	/	/	.	.	/
COc1ccc2nc(-c3ccccc3)[nH]c2c1	.	74	.	.	.	.

Screening data deposited in PubChem BioAssay by several laboratories.
